Compounds with a hit are over-represented: about 2.5% of the library has one in this group of screens.
POLI inh: qHTS for Inhibitors of Polymerase Iota. AID 588590, 2011. DNA polymerase iota (Homo sapiens), Q9UNA4. Pol iota fluorescent replication assay, 10 min. Potency, µM (doses to about 115 µM), without a hit: at the top dose activity, negative = inhibition, usual class: inhibitors. hit rate 1% among 390,000
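Fluorescent replication assay read twice, at 0 min and 10 min after adding 50 nM (final) substrate. Enzyme (10 nM) and compounds were first incubated 15 min at room temperature; enzyme-free buffer wells were negative controls.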
POLH inh: qHTS for Inhibitors of Polymerase Eta; hit rate 1.2% among 390,000; Potency, µM (titrated, usually from 114 µM), for the others: at the highest dose activity change, negative = inhibition, actives largely listed as inhibitors; DNA polymerase eta (Homo sapiens), Q9Y253; recombinant Pol eta, fluorescent DNA replication assay; note: % is set by controls: 0 for no effect and ±100 for the full control effect
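Fluorescent replication assay: 50 nM final substrate added after a 15 min room-temperature compound preincubation with 10 nM enzyme. Signal taken at 0 min and again at 10 min.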
POLB inh: qHTS Assay for Inhibitors of DNA Polymerase Beta | P06746 | Pol beta primer extension/strand displacement, fluorescence kinetic | Potency, µM (titrated, usually from 114 µM), for inactives: top-dose activity change, negative = inhibition, most hits filed as inhibitors | hit rate 1.3% among 340,000 | AID 485314, 2010; note: % is set by controls: 0 for no effect and ±100 for the full control effect
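Values derive from four-parameter Hill fits of normalized kinetic data: reads at 0 and 10 min following addition of 50 nM substrate to 10 nM Pol beta preincubated 15 min with compound.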
L3MBTL1 inh: qHTS Assay for the Inhibitors of L3MBTL1 | Potency, µM (highest dose often 57.1 µM), for the others: top-dose activity, negative = inhibition, actives largely listed as inhibitors | AlphaScreen L3MBTL1–H3K9me1 peptide binding | Lethal(3)malignant brain tumor-like protein 1 (Homo sapiens), Q9Y468 | AID 485360, 2010 | hit rate 0.66% among 230,000; note: % is set by controls: 0 for no effect and ±100 for the full control effect; nearly all actives have a fitted effect of over 60% in size
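First, the protein-peptide complex forms for 30 min at room temperature (L3MBTL1 50 nM, biotinylated H3K9me1 peptide 75 nM). Next, compounds are pin-transferred and incubated 30 min. Finally, AlphaScreen beads are added and read after 30 min.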
APEX1 inh: qHTS Assay for Inhibitors of the Human Apurinic/apyrimidinic Endonuclease 1 (APE1); DNA repair nuclease/redox regulator APEX1 (Homo sapiens), P27695; recombinant APE1, TAMRA/BHQ-2 abasic DNA cleavage fluorescence; Potency, µM (top dose mostly 65.8 µM), inactives show at the highest dose activity change, negative = inhibition, usual class: inhibitors; hit rate 0.35% among 350,000;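 note: plate controls were vehicle for no effect and reference inhibitor for full effect; nearly all actives have a fitted effect of over 55% in size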
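Substrate: short duplex with […] THF abasic site, 5'-TAMRA and 3'-BHQ-2, 50 nM final. APE1 at 0.75 nM, preincubated 15 min RT with compound. Fluorescence increase from first to third read measured activity.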
Pol kappa inh: qHTS for Inhibitors of Polymerase Kappa; hit rate 0.53% among 400,000; DNA polymerase kappa (Homo sapiens), Q9UBT6; purified Pol kappa, fluorescent DNA synthesis assay, 10 min; Potency, µM (doses to about 107 µM), for inactives: top-dose activity, negative = inhibition, actives largely listed as inhibitors; note: % is set by controls: 0 for no effect and ±100 for the full control effect
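50 nM final substrate added after 15 min RT preincubation of 10 nM Pol kappa with compound; fluorescence read at 0 and 10 min.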
* = called active by the depositor; ? = inconclusive; · = not tested or not shown; [ ] = dose if it differs, or a comment. Calls come from the whole dose curve; as a rule, active = well fitted curve in the direction sought with a large enough effect; inconclusive = small, poorly fitted or top-dose-only effect, or another doubt; inactive = no such curve, though single readings can be large; an effect the other way counts as inactive or inconclusive. Potency is the fitted concentration of half-maximal effect.

SMILES	POLI inh	POLH inh	POLB inh	L3MBTL1 inh	APEX1 inh	Pol kappa inh
CC(=O)Nc1ccc2c(c1)-c1ccc(F)cc1C2=O	-16.4%	?	·	·	·	-8.0%
CCc1nnc(NS(=O)(=O)c2ccc(NC(=S)Nc3ccc(F)cc3)cc2)s1	-9.9%	-4.6%	42.5%	2.0%	-2.6%	-15.2%
Cc1ccc(N=C2NC(=O)/C(=C/c3cccs3)S2)cc1C	3.9%	-14.9%	10µM*	-10.6%	-2.4%	0.5%
O=C(Cc1ccccc1)NCC(=O)OCC(=O)c1ccc2ccccc2c1	8.3%	·	·	·	·	3.2%
O=C(OCc1cc(=O)n2nc(-c3cccs3)sc2n1)c1ccccc1	79.4µM*	79.4µM*	35.5µM*	·	·	-23.4%
Cn1cccc1C(=O)Nc1nc(-c2ccccn2)cs1	-150.0%	?	?	31.6µM*	0.3%	-10.2%
CC(N)(Cc1ccc(O)c(O)c1)C(=O)O (configuration not stated)	?	-2.8%[57.1 µM]	5.62µM*	·	1.12µM*	?
COc1ccc(-c2cc3c(=O)n(CC(=O)Nc4cc(C)ccc4C)ccn3n2)cc1	11.3%	·	44.7µM*	·	·	-7.4%[60.1 µM]
CCOc1ccccc1N1CCN(S(=O)(=O)c2ccc(C3CCCCC3)cc2)CC1	-6.8%	1.0%	2.7%	·	·	-2.7%
CCOC(=O)c1ccccc1NC(=O)Cn1c(=O)n(CCCC(=O)NCc2ccc3c(c2)OCO3)c(=O)c2ccccc21	?	-5.3%	-6.7%	·	·	-8.6%
O=C(COc1ccccc1Cl)OCc1cc(=O)n2nc(C3CCCCC3)sc2n1	27.0%	-14.1%	6.6%	·	·	0.0%
COc1c(-c2coc3cc4c(cc3c2=O)CC(O)C(C)(C)O4)ccc2c1C=CC(C)(C)O2 (configuration not stated)	·	·	·	·	13.2%	-16.1%[60.1 µM]
O=C(N/N=C/C(Br)=C/c1ccccc1)c1n[nH]c2c1CCC2	3.55µM*	?	3.0%	·	-0.4%	?
C=C(NC(=O)C(=C)NC(=O)c1csc(C2=N[C@@H]3c4csc(n4)[C@H]4NC(=O)c5csc(n5)[C@H]([C@](C)(O)[C@@H](C)O)NC(=O)[C@H]5CSC(=N5)C(=CC)NC(=O)C([C@@H](C)O)NC(=O)c5csc(n5)[C@]3(CC2)NC(=O)[C@H](C)NC(=O)C(=C)NC(=O)[C@H](C)NC(=O)C([C@@H](C)CC)NC2C=Cc3c([C@H](C)O)cc(nc3C2O)C(=O)O[C@@H]4C)n1)C(N)=O (some centres not stated)	·	·	·	·	5.1%[21 µM]	·
CS(=O)(=O)c1ccc(C(=O)OCC(=O)NC(=O)NC2CCCCC2)cc1[N+](=O)[O-]	-19.9%	·	·	·	·	4.3%
CCOc1cccc(C(=O)c2ccc(O)c(O)c2O)c1	·	·	·	·	?	4.47µM*
Cc1ccc(O)c(N=CC2=C(O)c3ccccc3C2=O)c1	?	17.8µM*	?	?	-9.3%	-25.4%
O=C(CN1C(=O)NC2(CCCC2)C1=O)OCc1c(F)cccc1Cl	58.9%	-4.3%	·	7.2%	27.9%	5.7%
Cc1ccc(/C=N\NC(=O)Cc2cccn2C)o1	79.4µM*	-13.0%	6.9%	·	-5.6%	-19.2%
CCOc1ccc(-c2cc(NC(=O)c3c(F)cccc3F)c(C(=O)O)s2)cc1	?	?	?	·	-8.2%	-11.8%
Cc1c(-c2csc(N)n2)c2ccccc2n1C	5.9%	5.1%	27.3%	·	-4.5%	-13.3%
CC=CC1=C(C(=O)O)N2C(=O)[C@H](NC(=O)[C@H](N)c3ccc(O)cc3)[C@@H]2SC1	·	·	·	·	·	-1.5%[19.4 µM]
Cc1ncc(CO)c(/C=N/NC(=S)Nc2cccc(Cl)c2)c1O	?	-5.8%	-4.3%	14.1µM*	-0.8%	-3.6%
O=C1NN(c2ccccc2)C(=O)C1=Cc1ccccc1O	·	7.5%	·	·	·	·

Screening data: PubChem BioAssay, National Center for Advancing Translational Sciences (NCATS)
